Shown are actives, neighbours in structure and some others; about 3.6% of the full set was active somewhere.
Anthrax LF inh2 = anthrax lethal factor protease inhibition; P15917; multiplex microsphere protease cleavage assay, LF; inhibition, % at 10 µM; hit rate 0.12% among 360,000; AID 588501; further: plate controls were buffer without enzyme for full effect and enzyme alone for no effect
BJeLR lethal = kills HRASV12-expressing BJeLR cells; BJeLR (HRASV12) viability, CellTiter-Glo ATP luminescence, 48 h; inhibition, % (no concentration beside the values); hit rate 0.17% among 300,000; AID 1554; in the data active means inhibition above about 50%; inconclusive means no clear call, values can overlap the other calls
Autofluor counter = flagged as autofluorescent in microsphere protease counterscreen; compound autofluorescence counterscreen, microsphere flow cytometry; hits give high values; fluorescence intensity (no concentration beside the values); hit rate 3.1% among 360,000; AID 624483; in the data active means fluorescence intensity above about 16000; inconclusive means no clear call, values can overlap the other calls
3CLpro inhibitor = SARS-CoV 3CLpro protease inhibition. recombinant SARS-CoV 3CLpro, quenched FRET peptide cleavage. AID 1706. hit rate 0.14% among 290,000. P0C6X7. inhibition, % at 6 µM; in the data active means inhibition above about 12%
BoNT-F LC inh = BoNT F light chain protease inhibition | Multiplex microsphere protease cleavage assay, flow cytometry | inhibition, % at 10 µM | hit rate 0.22% among 360,000; in the data active means inhibition above about 35%, passing the limit was not always enough; inconclusive means no clear call, values can overlap the other calls; further: plate controls were buffer without enzyme for full effect and enzyme alone for no effect
BoNT A protease = blocks Botulinum neurotoxin A light chain protease | multiplex microsphere protease substrate cleavage, flow cytometry | inhibition, % at 10 µM | hit rate 0.17% among 360,000 | AID 588499; further: plate controls were buffer without enzyme for full effect and enzyme alone for no effect
* = called active by the depositor; ? = inconclusive; nt = no result given. Unless noted, no stated cut-off is given here; in the data, active means inhibition above about 30%; inconclusive means no clear call, values can overlap the other calls; inactive means below that.

SMILES | Anthrax LF inh2 | BJeLR lethal | Autofluor counter | 3CLpro inhibitor | BoNT-F LC inh | BoNT A protease
Cc1cccc2c(C(=O)O)c3cccc(C)c3nc12 | 14 | -4 | 3987 | nt | ? | 1
Cc1ccc(CSc2nnc(SCC(=O)N/N=C/C=C/c3ccccc3[N+](=O)[O-])s2)cc1 | -1 | -5 | 1917 | 2 | -2 | -1
COc1ccc(S(=O)(=O)NCc2cccnc2)cc1C | -5 | 15 | 4875 | 3 | ? | -3
CCOC(=O)CNc1c(-c2ccc(O)cc2)nc2ccc(Cl)cn12 | -6 | 1 | 23767* | -9 | 0 | -1
CN(C)c1ccc(/C=C/C=N/Nc2nc(N3CCOCC3)nc(N3CCOCC3)n2)cc1 | -7 | -4 | 4536 | -2 | -4 | 0
COc1ccccc1OCC(=O)Nc1ccc(Cl)cc1 | -2 | -1 | 23170* | 3 | -4 | ?
CC1Cc2ccccc2N1C(=O)C1CCCN(S(=O)(=O)c2cccc3nsnc23)C1 (configuration not stated) | -6 | -10 | 4006 | 12* | ? | 1
Cc1ccc2c(c1)cc(C(=O)NCc1ccccc1)n2C | nt | 25 | nt | 4 | nt | nt
CC1CCN(S(=O)(=O)c2ccc(NC(=O)c3ccco3)cc2)CC1 | 0 | 2 | 4090 | 2 | -7 | 0
COc1cc(C(=O)Nc2ccc3c(c2)OCCO3)c(-n2cnnn2)cc1OC | -2 | 3 | 22353* | 5 | -1 | 0
Cc1cc(C)n2nc(S(=O)(=O)N(CC(C)C)CC(C)C)nc2n1 | -1 | -4 | 5107 | -2 | -9 | -2
Cc1ccc(/C=C2\SC(=S)N(C3CCS(=O)(=O)C3)C2=O)o1 (configuration not stated) | 15 | -4 | 2152 | 0 | 11 | 35*
CSc1nc(C)cc(OCCO)n1 | 0 | 8 | 4964 | -2 | -19 | 0
COc1cc(C=CC(=O)N2CCN(CC(=O)N3CCCC3)CC2)cc(OC)c1OC | -7 | nt | 3912 | nt | 4 | 0
C/C(=N\NS(=O)(=O)c1ccc(Cl)c([N+](=O)[O-])c1)c1ccc(C)o1 | 3 | 1 | 3900 | 2 | 1 | 0
COc1ccc(Cn2nnnc2C(c2cc3ccc(OC)cc3[nH]c2=O)N2CCC(C)CC2)cc1 (configuration not stated) | 5 | -2 | 31718* | 6 | -3 | -2
O=C(NCCC1=CCCCC1)C1CC(=O)N(Cc2ccccc2)C1 (configuration not stated) | 2 | -2 | 5764 | -3 | 3 | 1
COC(=O)Cn1c(=O)n(CCc2ccccc2)c(=O)c2c3c(sc21)CCCC3 | -2 | 4 | 10291 | -1 | -10 | -1
O=C(Nc1ccc(F)cc1)NC1CCN(Cc2nnnn2Cc2ccco2)CC1 | -2 | -9 | 22240* | -6 | 0 | ?
Cc1nnc2ccc(N3CCOCC3)nn12 | 7 | 2 | 3335 | 6 | -1 | 0
COc1cc(C2=NOC(C(=O)N3CCN(c4ccc(F)cc4)CC3)C2)cc(OC)c1OC (configuration not stated) | -3 | -13 | 17355* | -2 | -2 | -3
O=C(c1ccc(F)cc1)c1cc2ccccc2o1 | -2 | -5 | 24066* | 1 | 1 | -1
COc1ccccc1N1CCN(Cc2ccc(Br)o2)CC1 | -3 | nt | 22305* | 2 | 1 | 2
Cc1cc(C)c2c(C)nn(-c3ccccc3)c2n1 | -7 | -11 | 3126 | -2 | -35 | -2
Cc1ccc(NC(=O)CSc2nnc(-c3cnccn3)n2-c2ccccc2)cc1 | 1 | 14 | 16733* | -5 | -6 | ?
SMILES | Anthrax LF inh2 | BJeLR lethal | Autofluor counter | 3CLpro inhibitor | BoNT-F LC inh | BoNT A protease
CC1(C)Cc2nc3n[nH]c(N)c3cc2CO1 | -2 | 6 | 24639* | 3 | -4 | -3
Cc1ccc(N2CC(O)Cn3c2nc2c3c(=O)[nH]c(=O)n2C)cc1 (configuration not stated) | -11 | -5 | 3581 | -6 | ? | -6
COc1cccc(NC(=O)C2CCN(c3ncccn3)CC2)c1 | 0 | 1 | 9076 | -5 | -1 | 0
COc1cc(C)nc(Oc2ccc(OCc3ccccc3)nn2)n1 | -4 | 0 | 4837 | -4 | -7 | 1
CC(C)COC(=O)CCn1[nH]c(=O)c2ccccc2c1=O | 0 | 9 | 22405* | 3 | 1 | ?
Cc1ccc(C)c(OC(=O)C2CSC3(C)CCC(=O)N23)c1C (configuration not stated) | 1 | nt | 6224 | nt | 1 | 0
O=C(Nc1ccc(F)cc1F)c1ccc(-n2cccn2)nc1 | -2 | -2 | 4024 | -3 | -5 | 0
COc1ccc(-c2noc(C3CCCN(S(=O)(=O)c4cccc(Cl)c4C)C3)n2)cc1OC (configuration not stated) | 0 | -4 | 17219* | -5 | -4 | -2
CNC(=O)CSCc1c(F)cccc1Cl | 0 | -4 | 6446 | 3 | -1 | -1
COC(=O)c1cn(C)c2ccc(S(=O)(=O)N3CCCC3)cc2c1=O | -5 | 4 | 20045* | 1 | 1 | 2
COCCNC(=O)c1cc(Br)ccc1Cl | 3 | 2 | 8837 | 2 | -2 | 1
Cc1ccc(S(=O)(=O)N(CC(=O)NC2CC3CCC2C3)c2ccccc2)cc1 (configuration not stated) | 0 | nt | 3927 | nt | -7 | -1
O=P(Nc1c(Cl)cccc1Cl)(c1ccccc1)c1nc2c(s1)CCCC2 (configuration not stated) | -9 | -5 | 23723* | 2 | -3 | -3
Clc1ccccc1CSc1ncn(-c2ccccc2)n1 | 2 | 3 | 21905* | -3 | 0 | 2
CN(Cc1ccccc1)C(=O)[C@@H]1CCCN1C(=O)[C@@H]1CCCN1C(=O)c1ccc(Cl)cc1 | -9 | nt | 6328 | nt | 0 | -1
O=C(O)C1C(c2ccccc2)C(C(=O)OCCCO)C1c1ccccc1 (configuration not stated) | -2 | 9 | 22890* | 3 | -2 | 0
CCC(=O)Nc1ccc2c(c1)ncn2-c1ccccc1 | 0 | 4 | 21985* | 0 | -10 | -8
Cc1cccc(C(=O)N/N=C2\CS(=O)(=O)N(C)c3ccsc32)c1 | 3 | 6 | 4586 | 2 | 2 | -1
CCC(=O)NC1CCN(C(=S)NC)CC1 | -3 | 0 | 4181 | 3 | -4 | 1
